{
  "source": "PubChem BioAssay (NCATS)",
  "note": "A number with no mark means an inactive call. The source made the active and inactive calls. Calls come from the whole dose curve; as a rule, active = well fitted inhibition curve with a large enough effect; inconclusive = small, poorly fitted or top-dose-only effect; inactive = flat fitted curve, though single readings scatter. % is set by controls: 0 for no effect and ±100 for the full control effect; potency is the fitted concentration of half-maximal effect.",
  "data": [
    {"target": "Flap endonuclease 1 (Homo sapiens) (UniProt P39748)", "sequence (P39748 whole entry, looked up)": "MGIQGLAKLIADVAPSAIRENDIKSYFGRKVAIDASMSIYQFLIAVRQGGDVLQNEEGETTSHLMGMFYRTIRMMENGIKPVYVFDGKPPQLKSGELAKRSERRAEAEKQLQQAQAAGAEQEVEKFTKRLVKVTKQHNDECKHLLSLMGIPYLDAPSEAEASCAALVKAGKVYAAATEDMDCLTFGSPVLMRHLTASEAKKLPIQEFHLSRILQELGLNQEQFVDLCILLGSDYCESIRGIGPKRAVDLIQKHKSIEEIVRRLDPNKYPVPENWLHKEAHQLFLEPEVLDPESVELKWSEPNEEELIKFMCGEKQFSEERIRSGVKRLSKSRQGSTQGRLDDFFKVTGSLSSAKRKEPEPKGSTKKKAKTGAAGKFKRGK", "assay": "qHTS Validation Assay for the Inhibitors of Human Flap endonuclease 1 (FEN1) (AID 488816)", "conditions": "FEN1 nuclease activity, fluorogenic DNA substrate; series mostly up to 57.1 µM; activity, negative = inhibition: at the top concentration", "source_text": "The major human flap endonuclease FEN1 is an efficient structure-specific enzyme that recognizes and cleaves a 5'-unannealed DNA flap. It belongs to the RAD2 family nucleases, which are involved in DNA metabolism and are highly conserved in prokaryotes and eukaryotes. FEN1 is a key enzyme in DNA replication, repair and maintenance of genomic stability. 5'-flap removal by FEN1 is critical for Okazaki fragment processing during lagging strand DNA synthesis, long-patch base excision repair (LP BER), and regulating or facilitating recombination events. […] Deletion of the yeast FEN1 gene, i.e. rad27, results in an increased frequency of short DNA (3-32 bp) repeats, micro- and mini-satellite formation, trinucleotide repeat expansion, spontaneous recombination events, and a severe growth defect in association with cell cycle arrest in late S/G2 phase. […] Cells from fen1-/- blastocysts show increased apoptotic cell death after ionizing radiation treatment, and chicken cells lacking the fen1 gene are hypersensitive to DNA alkylating agents, e.g. methylmethane sulfonate (MMS) and N-methyl-N'-nitro-N-nitrosoguanidine (MNNG), as well as hydrogen peroxide.\nFEN1 is found to be increased in many human cancers, including lung, brain cancer, gastric cancer, prostate cancer, pancreatic cancer and breast cancer. […] In particular, elevation of FEN1 in hormone refractory human prostate cancer cells correlates with resistant to various anticancer agents including ionizing radiation, doxorubicin, paclitaxel and vinblastine.\nThree uL of reagents (buffer in column 3 and 4 as negative control and 10 nM FEN1 in columns 1, 2, and 5-48) were dispensed into 1,536-well black solid-bottomed plate. Compounds (23 nL) were transferred via Kalypsys pin tool equipped with 1536-pin array (10 nL slotted pins, V&P Scientific, San Diego, CA). The plates were then incubated for 15 min at room temperature, and 1 uL substrate (50 nM final concentration) were added to start the reaction read twice at 0 min read and 15 min on ViewLux reader. Throughout the screen, reagent bottle and all liquid lines were chilled and made light-tight to minimize reagent degradation. All screening operations were performed on a fully integrated robotic system (Kalypsys, San Diego, CA) containing one RX-130 and two RX-90 anthropomorphic robotic arms (Staubli, Duncan, SC). Library plates were screened starting from the lowest and proceeding to the highest concentration, and a \"double-dipping\" step of the highest concentration was required to access higher concentrations of compounds. Vehicle-only plates, with DMSO being pin-transferred to the entire column 5-48 compound area, were inserted uniformly at the beginning and the end of each library in order to monitor for and record any shifts in the background, which can be affected by reagent dispensers or loss in enzyme activity overtime. Screening data was corrected, normalized, and concentration-effect relationships were derived by using publicly-available curve fitting algorithms developed in-house (http://ncgc.nih.gov/pub/openhts). A four parameter Hill equation was fitted to the concentration-response data by minimizing the residual error between the modeled and observed responses.", "units": {"activity, negative = inhibition": "%"}, "values": [
      {"smiles": "COc1ccccc1N1CCN(CCN(C(=O)c2ccc(F)cc2)c2ccccn2)CC1", "activity, negative = inhibition": -1.49},
      {"smiles": "NOCC(=O)O", "activity, negative = inhibition": 0.669},
      {"smiles": "CC#CCOC(=O)c1c(C)nc2sc3c(c2c1N)CCC(O)C3", "note": "(stereo not given)", "activity, negative = inhibition": -10.3},
      {"smiles": "CCC1(O)CC2CN(CCc3c([nH]c4ccccc34)[C@@](C(=O)OC)(c3cc4c(cc3OC)N(C=O)C3[C@]45CCN4CC=C[C@@](CC)([C@@H](OC(C)=O)[C@]3(O)C(=O)OC)[C@H]45)C2)C1", "note": "(stereo not given in full)", "activity, negative = inhibition": -4.44},
      {"smiles": "CCN(CC)CCCCCCCCOC(=O)c1cc(OC)c(OC)c(OC)c1", "activity, negative = inhibition": 0.562},
      {"smiles": "COc1ccc(CCN(C)CCc2ccc(OC)c(OC)c2)cc1OC", "activity, negative = inhibition": -3.44},
      {"smiles": "CCCCCCC/C=C\\CCCCCCCCC(=O)O", "activity, negative = inhibition": -2.02},
      {"smiles": "CCCCCCCCCC[Si](C)(C)CCC(=O)NC(Cc1ccc(C)cc1)c1ccccc1", "note": "(stereo not given)", "activity, negative = inhibition": -4.08},
      {"smiles": "CC1CNCCN1S(=O)(=O)c1cccc2cnccc12", "note": "(stereo not given)", "activity, negative = inhibition": -7.05},
      {"smiles": "COC(=O)[C@H](NC(=O)c1cc(-c2ccccc2)nc2ccccc12)c1ccccc1", "activity, negative = inhibition": -19},
      {"smiles": "N=C(N)SCCc1cnc[nH]1", "activity, negative = inhibition": -4.52},
      {"smiles": "CCc1ccc2c(-c3cccc(Cl)c3)nc(=O)n(CC)c2n1", "activity, negative = inhibition": -10.6},
      {"smiles": "COc1cc2c(CCNC(C)=O)c[nH]c2cc1O", "activity, negative = inhibition": -3.56},
      {"smiles": "CNCCc1cnc(CCC(c2ccccc2)c2ccccc2)[nH]1", "activity, negative = inhibition": -8.56},
      {"smiles": "CCCn1c(=O)c2[nH]c(-c3ccc(S(=O)(=O)O)cc3)nc2n(CCC)c1=O", "activity, negative = inhibition": -4.89},
      {"smiles": "NC/C=C\\C(=O)O", "activity, negative = inhibition": -10.3},
      {"smiles": "C[N+](C)(C)CC=O", "activity, negative = inhibition": 0.858},
      {"smiles": "O=C(O)Cc1c[nH]c2ccc(O)cc12", "activity, negative = inhibition": -4.87},
      {"smiles": "CCCCCCCCCCC/C=C\\C(C)(C)/C=C\\CCCC(=O)O", "activity, negative = inhibition": -4.4},
      {"smiles": "CC[N+](CC)(CC)CC(=O)Nc1c(C)cccc1C", "activity, negative = inhibition": -4.06},
      {"smiles": "Nc1nc2[nH]c(=O)cnc2c(=O)[nH]1", "activity, negative = inhibition": -9.4},
      {"smiles": "Cc1nc(N=Nc2ccc(C(=O)O)cc2)c(COP(=O)(O)O)c(C=O)c1O", "activity, negative = inhibition": -11.1},
      {"smiles": "CNCCNS(=O)(=O)c1cccc2cnccc12", "activity, negative = inhibition": 0.991},
      {"smiles": "NC(N)=[N+]1CCc2ccccc2C1", "activity, negative = inhibition": 0.227},
      {"smiles": "Cc1nc(N=Nc2cc(S(=O)(=O)O)c3cc([N+](=O)[O-])cc(S(=O)(=O)O)c3c2)c(COP(=O)(O)O)c(C=O)c1O", "Potency": "23.8 µM (active)"},
      {"smiles": "COC(=O)C1=C(C)NC(C)=C([N+](=O)[O-])C1c1ccccc1C(F)(F)F", "note": "(stereo not given)", "activity, negative = inhibition": -6.17},
      {"smiles": "CC(C)(C)c1cc(/C=C(\\C#N)C(N)=S)cc(C(C)(C)C)c1O", "activity, negative = inhibition": -11.1},
      {"smiles": "O=c1[nH]c2cc(Cl)ccc2c(O)c1-c1ccc(Oc2ccccc2)cc1", "activity, negative = inhibition": -10.9},
      {"smiles": "[N-]=[N+]=Nc1ccc(C(=O)CSC[C@H](NC(=O)CC[C@H](N)C(=O)O)C(=O)NCC(=O)O)cc1", "activity, negative = inhibition": -5.32},
      {"smiles": "CCCCOC(=O)NS(=O)(=O)c1sc(CC(C)C)cc1-c1ccc(Cn2c(CC)nc3c(C)cc(C)nc32)cc1", "activity, negative = inhibition": -23.4},
      {"smiles": "c1ccc2c(c1)CCC[C@H]2Nc1nc2ccccc2[nH]1", "activity, negative = inhibition": -2.57},
      {"smiles": "CCC(=O)N1CCN(C(=O)c2ccccc2)CC1", "activity, negative = inhibition": -2.31},
      {"smiles": "N#CC(C#N)=C(N)/C(C#N)=C/c1ccc(O)cc1", "activity, negative = inhibition": -16.6},
      {"smiles": "CSC(=N)N", "activity, negative = inhibition": -2.87},
      {"smiles": "CCCOC(=O)c1c(-c2ccccc2)nc(CC)c(C(=O)SCC)c1CCC", "activity, negative = inhibition": 2.51},
      {"smiles": "CNC(=O)c1cc2c(cn1)[nH]c1ccccc12", "activity, negative = inhibition": -8.37},
      {"smiles": "C#CCn1c(=O)c2c(ncn2C)n(C)c1=O", "activity, negative = inhibition": -10.2},
      {"smiles": "CN(C)C(=O)/N=N/C(=O)N(C)C", "activity, negative = inhibition": -0.532},
      {"smiles": "Nc1nc2c(nc(Br)n2C2OC3COP(=O)(O)O[C@@H]3C2O)c(=O)[nH]1", "note": "(stereo not given in full)", "activity, negative = inhibition": -9.13},
      {"smiles": "O=c1ccc2c(OCCCCc3ccccc3)c3ccoc3cc2o1", "activity, negative = inhibition": -15.8}
    ]}
  ]
}
